An excerpt weighted towards active compounds, which were near 7.5% of everything screened.
FLuc counter – counter-screen for miR-21 project: firefly luciferase inhibitors or activators; P08659; purified FLuc, Km substrates, luminescence inhibition; Potency, µM (doses to about 57.5 µM), most hits filed as inhibitors; 360,000 tested, 6.9% active; also: nearly all actives have a fitted effect of over 55% in size
Target sequence (P08659 whole entry, looked up): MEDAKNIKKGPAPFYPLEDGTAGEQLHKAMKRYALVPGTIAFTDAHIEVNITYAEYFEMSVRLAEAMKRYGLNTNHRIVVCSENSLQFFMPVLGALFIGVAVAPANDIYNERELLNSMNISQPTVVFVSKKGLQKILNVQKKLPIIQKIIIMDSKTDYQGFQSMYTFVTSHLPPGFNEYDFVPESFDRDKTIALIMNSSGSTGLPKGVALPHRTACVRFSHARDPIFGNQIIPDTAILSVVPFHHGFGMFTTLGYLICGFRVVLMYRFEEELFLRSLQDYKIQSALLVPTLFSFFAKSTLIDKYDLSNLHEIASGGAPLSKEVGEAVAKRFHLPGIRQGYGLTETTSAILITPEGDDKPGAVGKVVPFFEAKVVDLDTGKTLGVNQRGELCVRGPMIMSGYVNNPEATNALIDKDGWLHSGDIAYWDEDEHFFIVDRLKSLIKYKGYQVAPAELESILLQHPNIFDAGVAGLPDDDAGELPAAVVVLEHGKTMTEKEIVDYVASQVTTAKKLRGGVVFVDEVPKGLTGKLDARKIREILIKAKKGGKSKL
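Purified P. pyralis luciferase (10nM final) with 10uM D-luciferin and 10uM ATP (Km levels) in 50mM Tris acetate pH 7.5, 10mM Mg acetate, 0.01% Tween-20, 0.05% BSA; qHTS 6-point titration, ~60 µM downward; luminescence read.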
Rab9 promoter act – Rab9 promoter activation. Potency, µM (highest dose often 9.22 µM), usual class: activators. 320,000 tested, 2.8% active. AID 485297. Huh7 Rab9 promoter-luciferase reporter, luminescence, 24 h; also: nearly all actives have a fitted effect of over 60% in size
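Huh7 cells stably carrying Rab9 promoter–luciferase reporter, plated 1500 cells/well, compound added after 2 h and incubated 24 h at 37 °C; luciferase luminescence then read after 10 min with detection reagent.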
NPC1 prom act – NPC1 promoter activation. 320,000 tested, 2.4% active. Potency, µM (highest dose often 9.22 µM), hits mostly activators. Huh7 NPC1 promoter luciferase reporter, 24 h. AID 485313; also: nearly all actives have a fitted effect of over 60% in size
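Huh7 reporter cells (NPC1 promoter driving luciferase) are dosed with compound for 24 h at 37 °C, 5% CO2; luciferase detection reagent is then added and luminescence measured after 10 min at ambient temperature.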
ELG1 genotoxic – genotoxicity induction in ELG1-luciferase HEK293T cells. 330,000 tested, 1.3% active. HEK293T ELG1-luciferase reporter, luminescence, 16 h. Potency, µM (doses to about 46 µM), actives largely listed as activators; also: nearly all actives have a fitted effect of over 60% in size
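Genotoxicity was scored as increased ELG1-luciferase reporter signal, measured by ONE-Glo luminescence (30 min, room temperature). Compound or vehicle exposure of the HEK293T reporter cells lasted 16 hr at 37°C.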
KinaseGlo FLuc – Kinase-Glo luciferase inhibition (counter-screen); AID 1379; Potency, µM (titrated, usually from 38.3 µM), hits mostly inhibitors; Kinase-Glo luciferase, ATP luminescence, 8 min; 200,000 tested, 0.28% active; also: nearly all actives have a fitted effect of over 60% in size
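Recombinant Kinase-Glo luciferase, 10 uM ATP (linear range), luciferin; imidazole pH 7.2 / KCl / MgCl2 / Tween / BSA buffer; 8 min RT; luminescence.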
SMN2 splice enh – SMN2 splice variant enhancement | Potency, µM (top dose mostly 46.1 µM), hits mostly activators | 210,000 tested, 2.8% active | AID 1458 | HEK293 SMN2-luciferase splicing reporter, luminescence, 30-36 h; also: nearly all actives have a fitted effect of over 55% in size
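HEK293 cells carry an SMN2 […]–luciferase reporter in which exon 7 inclusion puts luciferase in frame. Cells were plated 10-12 h before compound addition, then incubated 30-36 h at 37C. ONE-Glo luminescence was read; sodium butyrate at 4.5 mM final served as control.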
Hits are given with their value; i = inactive; ? = inconclusive; nt = no result given; [ ] = remark or other dose. Calls follow the shape of the dose curve; as a rule, active = well fitted curve in the direction sought with a large enough effect; inconclusive = small, poorly fitted or top-dose-only effect, or another doubt; inactive = no such curve, though single readings can be large; an effect the other way counts as inactive or inconclusive.

SMILES	FLuc counter	Rab9 promoter act	NPC1 prom act	ELG1 genotoxic	KinaseGlo FLuc	SMN2 splice enh
O=C(O)C1C2CCC(C2)C1C(=O)NCCc1ccccc1 (stereo not drawn)	i	i	i	i	nt	nt
O=C(CC(Nc1ccc(F)cc1)C(=O)OCC(=O)c1cccs1)c1ccccc1 (stereo not drawn)	?	4.5µM	?	?	i	?
Fc1cccc2sc(Nc3nc4ccccc4s3)nc12	?	?	?	?	i	10µM
COC(=O)COc1ccc2c(c1)O/C(=C\c1cccc([N+](=O)[O-])c1)C2=O	i	i	i	i	nt	nt
C(=N\c1nc2ccccc2n1CCN1CCCCC1)/c1ccc2c(c1)OCO2	i	i	i	i	i	i
O=C(Cc1ccc(Br)cc1)N1CCc2ccccc2C1	17µM	?	?	?	nt	nt
NC1=NC(S)C2N=CN=C2N1 (stereo not drawn)	nt	nt	nt	nt	nt	i
C/C(=N\NC(=O)c1ccccc1Cl)c1ccccn1	24µM	i	i	15µM	nt	nt
CCCN(C(=O)CCSc1ccc(F)cc1)c1c(N)n(Cc2ccccc2)c(=O)[nH]c1=O	i	i	i	i	nt	nt
O=C(COC(=O)c1ccc(O)cc1O)c1ccc(Cl)cc1	17µM	i	i	i	nt	nt
COC(=O)[C@@H](C)NC(=O)c1ccc2oc(CCc3ccccc3)nc2c1	21µM	2.5µM	4µM	?	nt	nt
Nc1nnc(SCC(=O)Nc2cccc(S(=O)(=O)N3CCOCC3)c2)s1	i	i	i	i	nt	nt
O=C(CSc1nc2ccccc2[nH]1)c1ccc2c(c1)OCO2	12µM	1.4µM	?	13µM	i	i
CCOC(=O)c1cnc(Nc2ccc(OCC)cc2)nc1C	?	i	?	?	i	i
C=C1SC(=Nc2ccccc2Cl)N(C(=O)c2sc3ccccc3c2Cl)C12CCCCC2	21µM	i	i	i	nt	nt
COc1ccc(-c2[nH]nc3nc(-c4cc(OC)c(OC)c(OC)c4)cc(C(=O)O)c23)cc1	2.7µM	nt	nt	nt	nt	nt
CCCOc1ccc(CN(C(=O)c2nc(SC(C)C)ncc2Cl)C2CCS(=O)(=O)C2)cc1 (stereo not drawn)	i	nt	nt	nt	nt	i
O=C(Nc1ccc2nc(-c3ccc4nc[nH]c4c3)[nH]c2c1)c1cccs1	21.3µM	i	i	i	i	i
Cc1cccc(NC(=O)Nc2ccc(C#N)cc2)n1	i	i	i	i	i	11µM
Cc1cc(NC(=O)C(=O)c2c(C)[nH]c3ccccc23)no1	i	i	i	?	i	i
CN1CCN(c2ncc3nc(-c4cccs4)c(=O)n(C[C@H]4CCCO4)c3n2)CC1	nt	nt	nt	nt	i	i
O=C(COC(=O)c1ccco1)Nc1ccc([N+](=O)[O-])cc1Cl	i	i	i	i	nt	nt
Cc1csc2nc(-c3cccc(NS(C)(=O)=O)c3)cn12	27µM	nt	nt	nt	nt	nt
Cc1ccc(N=Cc2sc(O)c3ccccc23)cc1	1.1µM	1.3µM	2µM	?	i	4.5µM
COC(=O)c1sc(-c2ccccc2)cc1NC(=O)C1CC1	?	i	i	i	i	i
SMILES	FLuc counter	Rab9 promoter act	NPC1 prom act	ELG1 genotoxic	KinaseGlo FLuc	SMN2 splice enh
COc1ccc2nc(-n3c(O)c(C4=c5ccccc5=NC4=O)[nH]c3=S)sc2c1	11µM	i	i	i	i	i
Cc1cc2nc(C)c(Cl)c(=O)n2[nH]1	i	i	i	i	i	i
CCn1cc(/C=C(\NC(=O)c2ccccc2F)C(=O)NCCCN2CCOCC2)c2ccccc21	i	i	i	i	nt	nt
O=C(Oc1ccc2c3c(c(=O)oc2c1)CCCC3)c1cccs1	16.9µM	i	i	i	i	i
COc1cc2c(cc1OC)C(c1cccs1)N(C(=O)c1cccc(S(=O)(=O)N(C)C)c1)CC2 (stereo not drawn)	i	i	i	i	nt	nt
CN(/N=C/c1cc(Cl)cc(Cl)c1O)c1c(Cl)cccc1[N+](=O)[O-]	i	i	i	i	nt	nt
CCc1cc(C(=O)Nc2c(C)nn(Cc3ccc(C)cc3)c2C)no1	i	nt	nt	nt	nt	i
CC(Cn1cncn1)NC(=O)c1cc(COc2cccc(C(F)(F)F)c2)on1 (stereo not drawn)	i	i	i	i	nt	nt
CCC(=O)Nc1ccc(C(=O)Nc2ccc(Br)cc2F)cc1	i	i	i	i	i	nt
C=CCSC1=N/C(=C\c2ccc(C)o2)C(=O)S1	15µM	i	i	i	i	i
NC(=O)c1nc(Nc2ccccc2)sc1NC(=O)c1ccccc1Br	i	nt	nt	nt	nt	nt
Nc1ccc(C2=Nc3cccc4cccc(c34)N2)cc1	21µM	i	i	i	?	nt
CC(C)c1ccc(Nc2cc(C(=O)NCc3cccs3)c3ccccc3n2)cc1	i	nt	nt	nt	nt	i
c1ccc2c(c1)oc1c(Nc3ccc4c(c3)OCO4)ncnc12	2.1µM	1µM	1.4µM	5.8µM	i	?
O=C(Nc1nnc(C(F)(F)F)s1)C1COc2ccccc2O1 (stereo not drawn)	?	i	i	i	i	i
Cc1ccc(C(=O)/C=C/c2ccc(-c3ccccc3[N+](=O)[O-])o2)cc1	19µM	i	?	i	i	i
COc1ccc(-c2onc(C)c2C)cc1S(=O)(=O)N(C)Cc1ccco1	i	nt	nt	nt	nt	nt
